SNCA expr inh: Primary qHTS assay for inhibitors of alpha-synuclein gene (SNCA) expression. HEK-293 SNCA-luciferase knock-in, luminescence, 24 h. Potency, µM (highest dose often 57.2 µM), without a hit: top-dose activity change, negative = inhibition, usual class: inhibitors. 140,000 tested, 0.17% active. AID 1671194, 2021;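 further: potency means the concentration at half of the fitted maximal effect; plate controls were DMSO cells for no effect and cell-free wells for full effect; nearly all actives have a fitted effect of over 45% in size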
GPT2 inh: Primary qHTS assay for inhibitors of Glutamate pyruvate transaminase 2 (GPT2) | Alanine aminotransferase 2 (Homo sapiens), Q8TD30 | Recombinant GPT2, coupled pyruvate oxidase/HRP Amplex Red fluorescence | Potency, µM (series often up to 57.7 µM), without a hit: at the top dose activity change, negative = inhibition, hits mostly inhibitors | 100,000 tested, 0.25% active | AID 1671188, 2021; further: potency means the concentration at half of the fitted maximal effect; on the % scale 0 is the no-effect control and ±100 the full control effect; nearly all actives have a fitted effect of over 60% in size
Target sequence (Q8TD30 whole entry, looked up): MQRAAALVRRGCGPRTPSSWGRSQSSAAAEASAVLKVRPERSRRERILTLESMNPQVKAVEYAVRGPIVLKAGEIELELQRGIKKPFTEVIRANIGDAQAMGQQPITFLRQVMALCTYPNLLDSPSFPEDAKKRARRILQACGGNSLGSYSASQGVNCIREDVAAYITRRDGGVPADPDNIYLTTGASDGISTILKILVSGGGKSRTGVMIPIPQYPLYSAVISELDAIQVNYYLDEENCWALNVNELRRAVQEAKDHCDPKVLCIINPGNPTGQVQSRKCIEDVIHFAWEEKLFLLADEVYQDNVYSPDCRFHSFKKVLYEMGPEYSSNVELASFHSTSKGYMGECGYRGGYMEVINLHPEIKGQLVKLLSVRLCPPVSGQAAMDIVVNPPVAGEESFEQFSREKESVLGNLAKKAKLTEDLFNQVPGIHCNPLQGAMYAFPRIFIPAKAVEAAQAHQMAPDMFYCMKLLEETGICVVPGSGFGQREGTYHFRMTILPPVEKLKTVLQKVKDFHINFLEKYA
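Fluorescence of coupled pyruvate oxidase/HRP/Amplex Red system (50uM Amplex, 30 min, dark) reports pyruvate formed by GPT2. Enzyme reaction: 10ng/uL GPT2, 2mM L-alanine, 250uM a-KG, 30 min room temperature, pH 7.5; 50uM AOA control.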
SNCA viab count: GF-AFC viability counterscreen for inhibitors of alpha-synuclein gene (SNCA) expression. 150,000 tested, 0.12% active. HEK-293-SNCA-luc viability, GF-AFC fluorescence, 24 h. Potency, µM (highest dose often 57.1 µM), without a hit: top-dose activity change, negative = cytotoxicity, most hits filed as cytotoxic. AID 1671193, 2021;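 further: potency means the concentration at half of the fitted maximal effect; 0% = DMSO-treated cells and -100% = medium-only wells without cells; nearly all actives have a fitted effect of over 30% in size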
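Cytotoxicity counterscreen: after 24 h compound treatment of genome-edited SNCA-luciferase HEK-293 cells, live-cell protease substrate GF-AFC read by fluorescence after 30 min; activity scaled between DMSO (0%) and medium-only (-100%), curves Hill-fitted.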
GPT2 conf: Confirmatory qHTS assay for inhibitors of Glutamate pyruvate transaminase 2 (GPT2); Potency, µM, most hits filed as inhibitors; 95 tested, 90% active; shares compounds with GPT2 inh; GPT2 enzyme, coupled Amplex Red pyruvate fluorescence
* hit, by the source's call; i = inactive; u = inconclusive; x = no result given; ! = not active in a repeat; [ ] = another dose, or the depositor's remark. Compounds with a hit are over-represented: about 0.32% of the library has one in this group of screens. The call rests on the fitted dose curve; in most records, active means well fitted curve in the direction sought with a large enough effect; inconclusive means small, poorly fitted or top-dose-only effect, or another doubt; inactive means no such curve, though single readings can be large; an effect the other way counts as inactive or inconclusive.

SMILES | SNCA expr inh | GPT2 inh | SNCA viab count | others
COc1ccc2c(c1OC)CN1CCc3cc4c(cc3C1C2)OCO4 (stereo not given) | 3µM*! | -10% | u
C=C1[C@@H](C)[C@H]2[C@H](Cc3ccccc3)NC(=O)[C@]23OC(=O)/C=C/C(=O)CCC[C@@H](C)C/C=C/[C@H]3[C@@H]1O | x | i | 12µM*
C=C1[C@@H](C)C2[C@H](Cc3ccccc3)NC(=O)[C@@]23C(/C=C/C[C@H](C)C[C@@](C)(O)/C=C/[C@@H]3OC(C)=O)[C@@H]1O (stereo not given in full) | x | i | -23%
CC(C(N)=O)N1CCC2(CC1)C(=O)N(C)c1ccccc12 (stereo not given) | -5% | -2% | -2%
O=C(O)c1ccc2[nH]cc(CCCCN3CC=C(c4ccccc4)CC3)c2c1 | -19%[25.6 µM] | i | 32%[23.9 µM]
CNc1ccc2oc(C[C@H]3O[C@@]4(CC[C@H]3C)O[C@H]([C@H](C)C(=O)c3ccc[nH]3)[C@H](C)C[C@H]4C)nc2c1C(=O)O | 28µM* | u | u
COc1cc(NC(=O)OC[C@H]2C[C@@H]3CCN2C[C@@H]3c2cc(-c3ccc(N(C)C)cc3)nc(C)n2)cc(OC)c1 | u | 4% | u
CNc1ccc2oc(C[C@H]3O[C@@]4(CC[C@H]3C)O[C@H](C(C)C(=O)c3ccc[nH]3)[C@H](C)C[C@H]4C)nc2c1C(=O)O (stereo not given in full) | x | u | 9.5µM*
COc1ccc2c(c[n+](C)c3c4cc5c(cc4ccc23)OCO5)c1OC | u | 10µM*! | u
CN1CCc2cc3c(cc2C1C1OC(=O)c2c1ccc1c2OCO1)OCO3 (stereo not given) | x | i | 9%
CCOC(=O)[C@H]1CN(C(=O)OCc2ccccc2)[C@]2(C)C(=O)N(CC3CC3)c3ccccc3[C@H]12 | -26%[25.6 µM] | 5%[27.3 µM] | 0%[23.9 µM]
CCOC(=O)[C@H]1CN(C(=O)CC2CCCC2)[C@]2(C)C(=O)N(CC3CC3)c3ccccc3[C@H]12 | u | u | -9%[23.9 µM]
Cc1ncc2c(c1CNCC1(O)CNCCOC1)CCNC2 (stereo not given) | u | -4%[11.5 µM] | -7%
COc1ccccc1-c1cc([C@H]2CN3CC[C@H]2C[C@@H]3COC(=O)NC2CCCCC2)nc(C)n1 | u | -31% | -12%
CC[C@H]1CN2CC[C@H]1C[C@@H]2COC(=O)Nc1cccc2ccccc12 | 9%[87.6 µM] | i | 2%[87.6 µM]
CNC(=O)Oc1cccc2ccccc12 | 81%[25.6 µM] | 8.9µM* | 19%[23.9 µM]
Cc1ccc(-c2ccccc2CN2CCN(C(=O)Cc3ccccn3)CC2)cc1Cl | u | -14% | 4%[12.5 µM]
CC[C@H]1CN2CC[C@H]1C[C@@H]2COC(=O)Nc1ccc(C(C)(C)C)cc1 | -14%[87.6 µM] | i | -23%[87.6 µM]
Oc1ccc2[nH]cc(CCCCN3CC=C(c4ccccc4)CC3)c2c1 | -49%[25.6 µM] | 3.5µM* | 12%[23.9 µM] | GPT2 conf=7.7*
CCCNC(=O)OC[C@H]1C[C@@H]2CCN1C[C@@H]2c1cc(-c2ccccc2OC)nc(C)n1 | -19%[87.6 µM] | -9%[88.5 µM] | 0%[87.6 µM]
COc1cc(C(=O)N2CC[C@@H](O)[C@@H](N)C2)cc2nc(-c3cc4ccccc4n3CC3CC3)n(C)c12 | -3% | 0% | -26%

Assay outcomes deposited in PubChem BioAssay by National Center for Advancing Translational Sciences (NCATS).
